Laboratory results as given in PubChem BioAssay AID624330 (Southern Research Specialized Biocontainment Screening …, 2012).
Screen size: about 340,000 compounds; about 2,100 (0.62%) were called active.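 Rule for the calls: active = first-screen hits whose inhibition reached a set limit at any dose in the follow-up dose series; inconclusive = inhibition above the set first-screen limit but never retested; inactive = the rest.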 Only a sample is shown. Results with a measured potency or affinity are listed apart.

The molecules below were run against Rac GTPase-activating protein 1 (Homo sapiens) (UniProt Q9H0H5) (assay: blockers of MgcRacGAP-driven Rac1 GTP hydrolysis – biochemical, ADP Hunter fluorescence, primary and confirmatory, confirmation (AID 624330;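 note: fluorescence reports GDP produced by GAP-driven GTP hydrolysis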)). Settings: MgcRacGAP-stimulated Rac1 GTP hydrolysis, at 30 µM, active compounds read high, GST-tagged Rac1 F28L mutant substrate.
Rac GTPase-activating protein 1 (Homo sapiens), sequence (Q9H0H5 whole entry, looked up): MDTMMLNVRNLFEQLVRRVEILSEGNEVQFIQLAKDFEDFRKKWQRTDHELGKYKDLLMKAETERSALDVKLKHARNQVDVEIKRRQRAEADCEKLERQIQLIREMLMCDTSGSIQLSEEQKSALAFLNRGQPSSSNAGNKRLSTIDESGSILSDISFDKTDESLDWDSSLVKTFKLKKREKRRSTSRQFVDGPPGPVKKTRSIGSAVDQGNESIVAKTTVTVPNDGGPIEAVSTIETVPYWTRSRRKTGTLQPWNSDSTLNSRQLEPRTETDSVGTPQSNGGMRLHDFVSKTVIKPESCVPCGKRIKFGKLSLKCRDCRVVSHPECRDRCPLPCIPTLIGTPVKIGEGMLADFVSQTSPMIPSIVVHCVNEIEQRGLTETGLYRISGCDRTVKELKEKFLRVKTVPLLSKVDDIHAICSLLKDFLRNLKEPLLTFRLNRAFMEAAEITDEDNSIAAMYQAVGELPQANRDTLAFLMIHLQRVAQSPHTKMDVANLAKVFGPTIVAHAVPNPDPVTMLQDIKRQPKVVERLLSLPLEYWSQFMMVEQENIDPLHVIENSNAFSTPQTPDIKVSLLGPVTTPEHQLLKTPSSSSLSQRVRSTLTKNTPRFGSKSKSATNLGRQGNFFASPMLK

inhibition, inactive:
CCC(C)[C@H](NC(=O)NCc1ccc(OC)c(OC)c1)C(=O)O (stereo partly specified) 11.4%
Cc1ccc2nc(SCc3nnc(-c4ccccc4)o3)[nH]c2c1 12.2%
CCOC(=O)C1(Cc2ccccc2C)CCCN(C(=O)c2ccc3nccnc3c2)C1 (stereo unspecified) 7.5%
CCN(c1ccccc1)S(=O)(=O)c1ccc(C(=O)NCCCN2CCOCC2)cc1 8.29%
O=C(NNC(=O)c1ccccc1[N+](=O)[O-])c1ccc(NC(=O)c2ccccc2)cc1 12.4%
O=C(N/C=C\n1cnc2cc(C(F)(F)F)ccc21)c1ccc([N+](=O)[O-])cc1 6.01%
CS(=O)(=O)c1ccc(Cl)c(NC(=O)CN2CCN(C(=O)c3cccs3)CC2)c1 3.52%
c1ccc(N2CCN(c3nc4ccccc4n4nnnc34)CC2)cc1 2.04%
O=C(NCc1cccc(F)c1)C1CCC(=O)N(CCc2cccc(F)c2)C1 (stereo unspecified) 0.03%
COc1cccc(C(CC(=O)NCc2ccco2)NS(=O)(=O)c2ccc(C)cc2)c1OC (stereo unspecified) 2.02%
O=C(COC(=O)c1ccccc1C(=O)c1ccc(Cl)cc1)NCC1CCCO1 (stereo unspecified) 3.71%
COc1ccccc1CN1CCSCC1 23.4%
COc1ccc(S(=O)(=O)N2CCN(Cc3ccccc3OC)CC2)cc1 11.4%
O=C(Nc1ccccc1)Nc1nncs1 9.87%
O=c1[nH]n(-c2ccc(Cl)cc2)c2ncccc12 31.6%
O=c1[nH]n(-c2ccc(F)cc2)c2ncccc12 15.2%
CC(C)=N/N=c1\scc(C)n1Cc1ccco1 6.39%
Cc1cs/c(=N\N=C\c2ccccc2)n1Cc1ccco1 7.87%
C[C@H](CO)N1C[C@H](C)[C@@H](CN(C)C(=O)Nc2ccc(C(F)(F)F)cc2)Oc2c(NC(=O)CCC(F)(F)F)cccc2C1=O 3.3%
Cc1cccc(C(=O)c2cn[nH]c2-c2ccc(C)cc2O)c1 4.53%
Cc1ccc(CNC(=O)C(=O)NCCC2CCCCN2S(=O)(=O)c2ccccc2)cc1 (stereo unspecified) 9.49%
Cc1ccccc1CNC(=O)CCn1nc(C)c2c(C)n(-c3ccccc3)nc2c1=O 13.3%
O=C(NC(=S)Nc1cccc2ncccc12)c1ccco1 -0.13%
O=C(COc1ccccc1)NC(=S)Nc1cccc2c(O)cccc12 17.9%
O=C(NC(=S)Nc1cccc2cc(O)ccc12)c1ccco1 23.9%
CCCC(=O)NC(=S)Nc1ccccc1F 5.15%
